Measured values: ChEMBL document CHEMBL4513146, “CO-ADD screening of Karazin Kharkiv National University (Ukraine) compounds”
Potency and affinity values are given separately.

These molecules were tested on Klebsiella pneumoniae. Settings: Concentration 32 ug.mL-1;; ASSAY_TEST Inhibition of Bacterial Growth; detection method Absorption (OD600); MEDIA CAMHB; plate type 384well; NBS; CORNING #3640; time 18 hr.

SMILES | Inhibition [%]
CSc1ccc(CNC(=O)Cn2nc3c(N4CCOCC4)nccn3c2=O)cc1 | 9.81
CCc1ccccc1Sc1nccn2c(=O)n(CC(=O)NCc3ccc(OC)cc3)nc12 | 1.83
Cc1ccc(-c2cc3c4nn(CC(=O)Nc5c(C)cccc5C)c(=O)n4ccn3n2)cc1 | 9.73
COc1cccc(Oc2nccn3c(=O)n(CC(=O)NCc4ccccc4Cl)nc23)c1 | 18.21
Cc1cc2nn(CC(=O)Nc3ccc(F)cc3F)c(=O)n2c(Nc2ccc(C)c(F)c2)n1 | 8.43
CC(C)(C)S(=O)(=O)c1ccc2nn(CC(=O)Nc3ccc(Br)cc3)c(=O)n2n1 | 6.53
COc1ccc(-c2noc(Cn3nc4ccc(-c5ccccc5)nn4c3=O)n2)cc1OC | 11.35
COC(=O)c1ccc(CN(c2cccc(C)c2)S(=O)(=O)c2cccn3c(C)nnc23)o1 | 9.19
CCc1nnc2c(SCC(=O)Nc3ccc(C)cc3Cl)nc3ccccc3n12 | 11.28
Cc1cccc(NC(=O)Cn2nc3ccc(-c4ccccc4)nn3c2=O)c1 | 6.7
Cc1nnc2ccc(S(=O)(=O)N(Cc3cccc(F)c3)c3cc(F)cc(F)c3)cn12 | 10.98
COc1ccc(CN(c2cc(C)cc(C)c2)S(=O)(=O)c2cccn3cnnc23)cc1F | -0.72
O=C(Cn1nc2ccc(SCc3ccc(Cl)cc3)nn2c1=O)NC1CCCCC1 | 3.63
COC(=O)c1ccc(CN(c2ccc(F)cc2)S(=O)(=O)c2cccn3c(C)nnc23)o1 | 11.43
Cc1ccc(-c2cc3c4nn(CC(=O)Nc5ccc6c(c5)OCO6)c(=O)n4ccn3n2)cc1 | 10
O=C(CSc1nnc2c(=O)n(-c3cccc(F)c3)ccn12)Nc1ccc(Br)cc1F | 15.26
COc1cccc(-c2noc(Cn3nc4ccc(-c5ccccc5)nn4c3=O)n2)c1OC | 1.06
O=c1c2sccc2n2c(=O)n(Cc3ccccc3Cl)nc2n1Cc1cccs1 | -3.57
COC(=O)c1ccc(NC(=O)Cn2nc3c(N4CCOCC4)nccn3c2=O)cc1 | 12.49
CCOc1ccc(NC(=O)Cn2nc3c4cc(-c5ccc(C)cc5)nn4ccn3c2=O)cc1 | 14.64
CCc1ccccc1NC(=O)Cn1nc2cc(C)nc(Nc3ccc(F)cc3)n2c1=O | 9.33
O=C(Cn1nc2nc(Nc3ccc(F)cc3)ccn2c1=O)N1CCCc2ccccc21 | 14.82
CCOc1ccc(-n2ccn3c(SC(CC)C(=O)Nc4ccc(C(C)C)cc4)nnc3c2=O)cc1 (stereo unspecified) | 9.42
O=S(=O)(c1ccc2nncn2c1)N(Cc1cc(F)cc(F)c1)c1cc(F)cc(F)c1 | -2.94
CCc1nnc2ccc(S(=O)(=O)N(Cc3ccc(OC)c(F)c3)c3ccccc3)cn12 | -3.43
COc1ccc(OC)c(NC(=O)Cn2nc3c(SCc4ccc(Cl)cc4)nccn3c2=O)c1 | 1.59
